Records with an inconclusive call do not appear. The source made the active and inactive calls. Calls come from the whole dose curve; as a rule, active = well fitted curve in the direction sought with a large enough effect; inconclusive = small, poorly fitted or top-dose-only effect, or another doubt; inactive = no such curve, though single readings can be large; an effect the other way counts as inactive or inconclusive.
How the values were obtained:
[1] = Quantitative High-Throughput drug screen in 47 multiple myeloma cell lines against the NCATS MIPE library collection: AMO1_DSMZ cell viability assay (AID 1918927; note: nearly all actives have a fitted effect of over 30% in size)
In short: (§1)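 Luminescent ATP measurement with CellTiter-Glo gives viability, scaled between DMSO-only wells (100%) and media-only wells (0%). Cells, 500 per well, faced library compounds for 48 hours at 37C.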

[2] = Quantitative High-Throughput drug screen in 47 multiple myeloma cell lines against the NCATS MIPE library collection: ARD_JJKsccE7 cell viability assay (AID 1918929)
In short: as §1

[3] = Quantitative High-Throughput drug screen in 47 multiple myeloma cell lines against the NCATS MIPE library collection: Karpas620_DSMZ cell viability assay (AID 1918959); note: nearly all actives have a fitted effect of over 30% in size
In short: (§2)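 Viability readout: CellTiter-Glo luminescence following 5 min room-temperature incubation with reagent. Prior exposure: 48 h, 37C, humidified 5% CO2, 500 cells per well.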

[4] = Quantitative High-Throughput drug screen in 47 multiple myeloma cell lines against the NCATS MIPE library collection: KMM1_JCRB cell viability assay (AID 1918960); note: nearly all actives have a fitted effect of over 30% in size
In short: (§3)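 Myeloma cells, 500 per well, were exposed to MIPE 4.0 drugs by pin transfer for 48 h at 37 °C, 5% CO2. Viability was read as ATP luminescence with CellTiter-Glo, normalised to DMSO-only (100%) and medium-only (0%) wells.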

[5] = Quantitative High-Throughput drug screen in 47 multiple myeloma cell lines against the NCATS MIPE library collection: JIM1_ECACC cell viability assay (AID 1918964)
In short: as §1

[6] = Quantitative High-Throughput drug screen in 47 multiple myeloma cell lines against the NCATS MIPE library collection: Karpas25_ECACC cell viability assay (AID 1918968; note: nearly all actives have a fitted effect of over 35% in size)
In short: as §1

[7] = Quantitative High-Throughput drug screen in 47 multiple myeloma cell lines against the NCATS MIPE library collection: KMS27_JCRB cell viability assay (AID 1918970); note: nearly all actives have a fitted effect of over 30% in size
In short: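 Viability inhibition screen, 48 h compound exposure, luminescent ATP read-out.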

[8] = Quantitative High-Throughput drug screen in 47 multiple myeloma cell lines against the NCATS MIPE library collection: KMS12PE_JCRB cell viability assay (AID 1918972); note: nearly all actives have a fitted effect of over 30% in size
In short: (§4)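 Approved and investigational drugs from MIPE 4.0 were added by pin tool to 500 cells per well. After 48 hours at 37C, ATP-based CellTiter-Glo luminescence indicated remaining viability.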

[9] = Quantitative High-Throughput drug screen in 47 multiple myeloma cell lines against the NCATS MIPE library collection: KMS20_JCRB cell viability assay (AID 1918973); note: nearly all actives have a fitted effect of over 45% in size
In short: as §1

[10] = Quantitative High-Throughput drug screen in 47 multiple myeloma cell lines against the NCATS MIPE library collection: KMS26_JCRB cell viability assay (AID 1918975); note: nearly all actives have a fitted effect of over 45% in size
In short: (§5)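 Myeloma cells (500 per well) were exposed to MIPE 4.0 compounds by pin transfer and incubated 48 hours at 37C, 5% CO2. Viability was read as ATP by CellTiter-Glo luminescence, normalised to DMSO (100%) and media-only (0%) wells.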

[11] = Quantitative High-Throughput drug screen in 47 multiple myeloma cell lines against the NCATS MIPE library collection: Karpas417_ECACC cell viability assay (AID 1918961); conditions: Karpas417 myeloma viability, CellTiter-Glo ATP luminescence, 48 h; viability (% of DMSO): at 45.8 µM (top of the series) unless noted
In short: as §4

[12] = Quantitative High-Throughput drug screen in 47 multiple myeloma cell lines against the NCATS MIPE library collection: KHM11_PLB cell viability assay (AID 1918962); note: nearly all actives have a fitted effect of over 35% in size
In short: as §2

[13] = Quantitative High-Throughput drug screen in 47 multiple myeloma cell lines against the NCATS MIPE library collection: INA6_PLB cell viability assay (AID 1918965; note: nearly all actives have a fitted effect of over 55% in size)
In short: as §4

[14] = Quantitative High-Throughput drug screen in 47 multiple myeloma cell lines against the NCATS MIPE library collection: KMS12BM_JCRB cell viability assay (AID 1918971); note: nearly all actives have a fitted effect of over 35% in size
In short: as §5

[15] = Quantitative High-Throughput drug screen in 47 multiple myeloma cell lines against the NCATS MIPE library collection: JJN3_DSMZ cell viability assay (AID 1918966; note: nearly all actives have a fitted effect of over 50% in size)
In short: as §1

[16] = Quantitative High-Throughput drug screen in 47 multiple myeloma cell lines against the NCATS MIPE library collection: H1112_PLB cell viability assay (AID 1918967; note: nearly all actives have a fitted effect of over 30% in size)
In short: as §1

[17] = Quantitative High-Throughput drug screen in 47 multiple myeloma cell lines against the NCATS MIPE library collection: JIM3_ECACC cell viability assay (AID 1918963; note: nearly all actives have a fitted effect of over 35% in size)
In short: as §2

[18] = Quantitative High-Throughput drug screen in 47 multiple myeloma cell lines against the NCATS MIPE library collection: ARP1_JJKsccF8 cell viability assay (AID 1918928; note: nearly all actives have a fitted effect of over 40% in size)
In short: as §3

[19] = Quantitative High-Throughput drug screen in 47 multiple myeloma cell lines against the NCATS MIPE library collection: KMS21BM_JCRB cell viability assay (AID 1918974); conditions: ATP luminescence, 48 h; viability: at 45.8 µM (top of the series) unless noted
In short: as §1
Potency is the fitted concentration of half-maximal effect.

O=c1[nH]c(-c2ccc(C(F)(F)F)cc2)nc2c1CSCC2
inactive: Potency [1] | Potency [2] | Potency [3] | Potency [4] | Potency [5] | Potency [7] | Potency [8] | Potency [9]
active: Potency [6] 18.7 µM | Potency [10] 3.72 µM

CC[C@@H](C)[C@H](NC(=O)[C@H](CC1CCCCC1)NC(=O)c1ccno1)C(=O)N1CCC2(CCc3ccccc32)CC1
active: viability (% of DMSO) [11] 124% | Potency [14] 9.35 µM
inactive: Potency [1] | Potency [2] | Potency [3] | Potency [4] | Potency [12] | Potency [13] | Potency [7] | Potency [8]

Cc1oncc1C(=O)Nc1ccc(C(F)(F)F)cc1
active: Potency [16] 14.8 µM
inactive: Potency [1] | Potency [2] | Potency [3] | Potency [4] | Potency [5] | Potency [15] | Potency [7] | Potency [8]

Cc1cccc(-c2[nH]c(C(C)(C)C)nc2-c2ccc3nccnc3c2)n1
active: Potency [1] 5.26 µM | Potency [3] 6.62 µM | Potency [4] 4.69 µM | Potency [17] 2.64 µM | Potency [5] 6.62 µM | Potency [13] 7.43 µM | Potency [15] 18.7 µM | Potency [16] 5.26 µM | Potency [6] 1.32 µM | Potency [7] 2.96 µM | Potency [14] 20.9 µM | Potency [8] 4.69 µM

Cc1ccc(-n2nc(C(C)(C)C)cc2NC(=O)Nc2ccc(OCCN3CCOCC3)c3ccccc23)cc1
active: Potency [1] 18.7 µM | Potency [3] 16.6 µM | Potency [17] 18.7 µM | Potency [16] 1.18 µM | Potency [6] 1.05 µM

CCN(CC)CCCC(C)Nc1nc(C)cc(Nc2ccc3nc(C)cc(N)c3c2)n1 (stereo not given)
inactive: Potency [1] | Potency [17] | Potency [16]
active: Potency [3] 7.43 µM | Potency [13] 10.5 µM | Potency [7] 10.5 µM

COc1ccc(COc2cc3oc(=O)c4cc(C(C)O)ccc4c3cc2OC)cc1 (stereo not given)
active: Potency [1] 5.9 µM | Potency [3] 4.69 µM | Potency [4] 4.69 µM | Potency [17] 16.6 µM | Potency [13] 18.7 µM | Potency [15] 26.4 µM | Potency [16] 7.43 µM | Potency [6] 18.7 µM | Potency [14] 23.5 µM | Potency [8] 2.64 µM

NC(N)=NC(=O)c1nc(Cl)c(N)nc1N
inactive: Potency [18] | Potency [3] | Potency [17] | Potency [14]
active: Potency [1] 14.8 µM | Potency [13] 5.26 µM | Potency [16] 8.33 µM | Potency [7] 14.8 µM

Cc1ccc(NC(=O)c2cccc(C(C)(C)C#N)c2)cc1Nc1ccc2ncn(C)c(=O)c2c1
active: Potency [1] 5.9 µM | Potency [2] 0.332 µM | Potency [3] 1.18 µM | Potency [4] 2.35 µM | Potency [11] 0.187 µM | Potency [13] 14.8 µM | Potency [15] 18.7 µM | Potency [6] 13.2 µM | Potency [7] 1.05 µM | Potency [14] 20.9 µM | Potency [8] 5.9 µM | Potency [9] 2.96 µM

CCOC(=O)N1CCC(=C2c3ccc(Cl)cc3CCc3cccnc32)CC1
inactive: Potency [1] | Potency [4] | Potency [5] | Potency [16] | Potency [6] | Potency [8]
active: Potency [18] 20.9 µM | Potency [14] 23.5 µM | Potency [10] 18.7 µM

Nc1cccc(S(=O)(=O)N2CCCN(S(=O)(=O)c3ccc4c(c3)OCCO4)CC2)c1
active: Potency [1] 4.18 µM
inactive: Potency [2] | Potency [3] | Potency [4] | Potency [13] | Potency [7] | Potency [8]

Oc1ccc(C2CNCCc3c2cc(O)c(O)c3Cl)cc1 (stereo not given)
inactive: Potency [1] | Potency [3] | Potency [4] | Potency [17] | Potency [5] | Potency [15] | Potency [16] | Potency [14] | Potency [8] | Potency [9]
active: Potency [6] 5.9 µM | Potency [19] 18.7 µM | Potency [10] 1.32 µM

Cc1cc(-c2ccc(CC(=O)Nc3ccc(-c4cccnc4)cc3)cc2)ccn1
active: Potency [1] 18.7 µM | Potency [2] 16.6 µM | Potency [4] 14.8 µM | Potency [11] 16.6 µM | Potency [17] 18.7 µM | Potency [5] 20.9 µM | Potency [13] 13.2 µM | Potency [16] 18.7 µM | Potency [6] 18.7 µM | Potency [7] 16.6 µM | Potency [14] 18.7 µM | Potency [8] 14.8 µM

O=C1CCCC2=C1C(c1[nH]ncc1Cl)N=C(Nc1nc3ccccc3o1)N2 (stereo not given)
active: Potency [3] 4.18 µM | Potency [13] 5.9 µM | Potency [15] 5.26 µM | Potency [6] 0.662 µM | Potency [14] 4.69 µM | Potency [8] 1.87 µM
inactive: Potency [1] | Potency [11] | Potency [16]

Clc1ccc(Nc2nnc(Cc3ccncc3)c3ccccc23)cc1
active: Potency [3] 1.66 µM | Potency [13] 16.6 µM | Potency [14] 20.9 µM
inactive: Potency [1] | Potency [4] | Potency [5] | Potency [7] | Potency [8]

CCOC(=O)N[C@@H]1CC[C@@H]2[C@@H](C1)C[C@H]1C(=O)O[C@H](C)[C@H]1[C@@H]2C=Cc1ccc(-c2cccc(F)c2)cn1
inactive: Potency [10]
active: Potency [1] 18.7 µM | Potency [2] 18.7 µM | Potency [7] 18.7 µM | Potency [14] 20.9 µM | Potency [8] 14.8 µM

Cc1cc2c(F)c(Oc3ncnn4cc(OC[C@@H](C)O)c(C)c34)ccc2[nH]1
inactive: Potency [3] | Potency [5] | Potency [8]
active: Potency [1] 4.69 µM | Potency [13] 18.7 µM

CC1(C)CNc2cc(NC(=O)c3cccnc3NCc3ccncc3)ccc21
active: Potency [6] 2.09 µM | Potency [8] 4.18 µM
inactive: Potency [1] | Potency [2] | Potency [3] | Potency [4] | Potency [17] | Potency [7]

Fc1ccc(Cl)cc1-c1nc(Nc2ccncc2)c2nccnc2n1
active: Potency [1] 5.26 µM | Potency [13] 16.6 µM | Potency [8] 0.469 µM
inactive: Potency [3] | Potency [11] | Potency [16] | Potency [7]

CC(=O)NC(C)c1ccc(Oc2ccc(OC(C)C)cc2)cc1 (stereo not given)
inactive: Potency [5]
active: Potency [18] 16.6 µM | Potency [3] 0.296 µM | Potency [4] 2.64 µM | Potency [15] 16.6 µM | Potency [16] 2.96 µM | Potency [6] 3.72 µM | Potency [14] 13.2 µM | Potency [8] 5.9 µM

CCCS(=O)(=O)Nc1ccc(F)c(C(=O)c2c[nH]c3ncc(-c4ccc(Cl)cc4)cc23)c1F
inactive: Potency [3] | Potency [4] | Potency [7]
active: Potency [12] 23.5 µM | Potency [17] 18.7 µM | Potency [13] 8.33 µM | Potency [16] 9.35 µM | Potency [6] 9.35 µM | Potency [14] 20.9 µM

C[C@H](NC(=O)Cc1cc(F)cc(F)c1)C(=O)N[C@@H]1C(=O)N(C)c2ccccc2-c2ccccc21
inactive: Potency [3] | Potency [4] | Potency [14]
active: Potency [17] 18.7 µM | Potency [16] 5.9 µM | Potency [6] 5.26 µM | viability [19] 138%

CC(C)NCC(O)COc1ccc(COCCOC(C)C)cc1 (stereo not given)
inactive: Potency [18] | Potency [3] | Potency [4] | Potency [17] | Potency [16] | Potency [6] | Potency [8]

CCc1ccc(CCOc2ccc(CC3SC(=O)NC3=O)cc2)nc1 (stereo not given)
inactive: Potency [1] | Potency [4] | Potency [12] | Potency [5] | Potency [13] | Potency [16] | Potency [6] | Potency [7] | Potency [8] | Potency [10]

CN(C(=O)c1ccc(F)cc1C(F)(F)F)C1CCN(c2nnc(-c3ccnn3C)c3ccccc23)CC1
active: Potency [9] 10.5 µM
inactive: Potency [14]

Reference: PubChem BioAssay (NCATS)
